Many of the other results were omitted from the sample, so the strongest signals are more common in it than they were.

Common to all, as to experiment: glycan array binding signal (z-score within array); higher = stronger binding
Common to all, as to conditions: glycan notation: IUPAC condensed, linker removed

The target of one test is Fuc(a1-2)Gal(b1-4)Glc. The essentials: (§1)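 The binding signal is a Z-score computed within each array. Data were drawn from 3228 arrays in the Consortium for Functional Glycomics database, restricted to those with a known protein sequence. Scores were averaged over arrays of the same protein sequence at different concentrations or buffers, and over linkers, and negative values can be taken as non-binding.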

Test [1] deals with Fuc(a1-2)Gal(b1-4)GlcNAc(b1-3)Gal(b1-4)GlcNAc(b1-3)Gal(b1-4)GlcNAc. In short, it runs like this:
as §1

The target of test [2] is Fuc(a1-2)[Gal(a1-3)]Gal(b1-4)GlcNAc. The essentials:
as §1

The target in test [3] is Fuc(a1-3)[Gal(b1-4)]GlcNAc(b1-2)Man(a1-6)[Gal(b1-4)GlcNAc(b1-2)Man(a1-3)]Man(b1-4)GlcNAc(b1-4)GlcNAc. In short, it runs like this: as §1
The target of test [4] is Fuc(a1-3)[Gal(b1-4)]GlcNAc(b1-4)Gal(b1-4)[Fuc(a1-3)]GlcNAc. The essentials: as §1
A further test concerns the target Gal(a1-3)GalNAc. In short, it runs like this: as §1
Test [5] addresses Gal(b1-3)[Fuc(a1-4)]GlcNAc. In short, it runs like this: as §1
Test [6] concerns the target Gal(b1-4)GalNAc(a1-3)[Fuc(a1-2)]Gal(b1-4)GlcNAc. In short, it runs like this:
as §1

The next test has as its target Gal(b1-4)GlcNAc. The essentials: as §1
For test [7], the target named is Gal(b1-4)GlcNAc(b1-2)Man(a1-3)[Gal(b1-4)GlcNAc(b1-2)Man(a1-6)]Man(b1-4)GlcNAc(b1-4)GlcNAc. The essentials: as §1
Test [8] has as its target Gal(b1-4)GlcNAc(b1-3)Gal(b1-3)GlcNAc. The essentials: as §1
Another test concerns the target Glc(a1-6)Glc(a1-6)Glc. The essentials:
as §1

For the next test, the target named is GlcA(b1-6)Gal. The essentials: as §1
For test [9], the target named is GlcNAc(b1-2)Gal(b1-3)GalNAc. The essentials:
as §1

In test [10] the target is Man(a1-3)[Man(a1-6)]Man(b1-4)GlcNAc(b1-4)GlcNAc. In short, it runs like this: as §1
A further test has as its target Man(a1-6)Man. The essentials:
as §1

Test [11] has as its target Neu5Ac(a2-3)Gal(b1-3)[Fuc(a1-4)]GlcNAc. In short, it runs like this:
as §1

The target in test [12] is Neu5Ac(a2-3)Gal(b1-4)GlcNAc(b1-2)Man(a1-3)[GlcNAc(b1-2)Man(b1-4)GlcNAc(b1-2)Man(a1-6)]Man(b1-4)GlcNAc(b1-4)GlcNAc. The essentials: as §1
Test [13] concerns the target Neu5Ac(a2-3)Gal(b1-4)GlcNAc(b1-2)Man(a1-3)[Neu5Ac(a2-6)Gal(b1-4)GlcNAc(b1-2)Man(a1-6)]Man(b1-4)GlcNAc(b1-4)GlcNAc. In short, it runs like this:
as §1

Test [14] deals with Neu5Ac(a2-6)Gal(b1-4)GlcNAc. The essentials:
as §1

Another test deals with Neu5Ac(b2-6)GalNAc. In short, it runs like this:
as §1

The target in test [15] is Neu5Gc(a2-3)Gal(b1-3)[Fuc(a1-4)]GlcNAc. In short, it runs like this:
as §1

The target in test [16] is Neu5Gc(a2-3)Gal(b1-4)[Fuc(a1-3)]GlcNAc. In short, it runs like this:
as §1

Test [17] concerns the target Neu5Gc(a2-6)Gal(b1-4)GlcNAc. In short, it runs like this: as §1

B1: Codakine (Codakia orbicularis), Q3KVL7_9BIVA (protein)
chain: MKILVAVFLVLVVVGTAAAGCPDGWTQFLDLCYIYQSAKASWASAQSSCQALGGILAEPDTACENEVLIHMCRENGDAGSFGPWLGGQKVGGAWQWSSSGAAFDYLRWGPNEPNNSGGNEDCLHYNWLSWNDLRCHYQASYLCQRAAE
In the case of B1, the “glycan array binding signal (z-score)” value with Fuc(a1-2)Gal(b1-4)Glc was -0.26; in test [1], -0.235; in test [2] it was -0.342; in test [3], 6.48; in test [4], -0.321; with Gal(a1-3)GalNAc, -0.298. In addition, the “glycan array binding signal (z-score)” value in [5] was -0.203; in test [6], -0.419; with Gal(b1-4)GlcNAc, -0.3; in test [7], 4.02; in test [8], -0.239; in the test with Glc(a1-6)Glc(a1-6)Glc it was -0.317. In addition, the “glycan array binding signal (z-score)” value is -0.302 with GlcA(b1-6)Gal; -0.276 in [9]; 4.3 in test [10]; 0.449 with Man(a1-6)Man; -0.34 in [11]; 4.82 in test [12]. In addition, the “glycan array binding signal (z-score)” value was 4.57 in [13]; -0.224 in test [14]; -0.238 with Neu5Ac(b2-6)GalNAc; -0.265 in test [15]; -0.234 in [16]; -0.289 in test [17].

Values taken from the supplement of paper PMC8728848.
